The record followed here is PubChem BioAssay (NCATS).

The assay can be described thus: qHTS drug screen for cell cycle checkpoint inhibitors in PARPi-resistant BRCA-mutant ovarian cancer cell lines. (AID 1963452). The settings on record: PEO1/OlaR viability, CellTiter-Glo luminescence, 96 h; measured here: PEO4 Z-AUC; stronger effect = lower value. Put shortly:
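PEO1, PEO4 and PEO1/OlaR ovarian cancer cells, 600 per well, exposed 96 h at 37C to a dilution series. Viability read by CellTiter-Glo luminescence, normalized to DMSO and empty wells; activity summarized as Z-AUC.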
A general note: qHTS replaces the single test concentration by a dilution series.
For `C=CC(=O)N1CCC[C@H](n2c(=O)n(-c3ccc(Oc4ccccc4)cc3)c3c(N)ncnc32)C1`, the Z-AUC is -0.151.
As for `COc1cc(C(=O)NC(N)=Nc2ccc(C)c(NC(=O)c3ccc(-c4ccccc4)cc3)c2)cc(OC)c1OC`, the Z-AUC came out at 0.136.
The value for `COC(=O)C1=C(C)NC(c2ncc(F)cc2F)=N[C@H]1c1ccc(F)cc1Cl` was 1.13; that for `COc1ccc(COc2ccc(Cc3cnc(N)nc3N)cc2OC)cc1` was 0.82.
Consider `CC1(C)C(N(O)C(=O)Nc2ccc(Cl)cc2)N(c2ccc(Cl)cc2)C(=O)N1CC(=O)N/N=C/C=C/c1ccc([N+](=O)[O-])o1` (stereo not drawn), for which the Z-AUC is 1.09.
For `Cc1cc(-c2cnn3c(NCC4CC(C)(O)C4)cc(Oc4cccnc4)nc23)ccc1C(=O)NC1CC1` (stereo not drawn) the value was -0.202.
In the case of `Cn1c(-c2ccccc2C(F)(F)F)nnc1C12CCC(c3noc(C4CC(F)(F)C4)n3)(CC1)CC2`, the Z-AUC worked out at 1.41.
Take `C[C@]12CC[C@H](O)CC1=CC[C@@H]1[C@@H]2CC[C@]2(C)C(c3cccnc3)=CC[C@@H]12`: the Z-AUC came out at 0.672.
Consider `Cc1cc(C)cc(Oc2ccc(CNC(=O)[C@H](C)N)cc2C)c1`, for which the Z-AUC was 1.3.
For `Cn1cc(-c2nc(N[C@@H]3CCCC[C@@H]3N)c(F)c3c2C(=O)NC3)cn1` the value was 0.422.
`CC[C@@]1(O)C(=O)OCc2c1cc1n(c2=O)Cc2c-1nc1ccccc1c2CCNC(C)C`: the Z-AUC is -1.65.
The value for `c1ccc(CNCc2ccc(CN3CCCNCCNCCCNCC3)cc2)nc1` was 1.11; that for `CN1C(=O)N[C@H](Cc2c[nH]c3c(Cl)cccc23)C1=O` was 0.653.
With `Cc1ccc(NS(=O)(=O)c2ccc3c(c2)C2C=CCC2C(c2ccc(C(=O)O)cc2)N3)cc1C` (stereo not drawn), the Z-AUC is -0.866.
For `O=C(Nc1ccccc1)Nc1ccc(-c2ccc(C(=O)[C@@H]3CCC[C@H]3C(=O)O)cc2)cc1` the value was 0.797; for `CCS(=O)(=O)c1ccc2oc(-c3ccc4ccccc4c3)nc2c1`, 0.217; for `C[C@]12CCC3=C4CCC(=O)C=C4CC[C@H]3[C@@H]1CC[C@@]2(O)CC#N`, 1.39.
`CC(C)=CCC[C@](C)(O[C@@H]1O[C@H](CO[C@@H]2O[C@H](CO)[C@@H](O)[C@H](O)[C@H]2O)[C@@H](O)[C@H](O)[C@H]1O)[C@H]1CC[C@]2(C)[C@@H]1[C@H](O)C[C@@H]1[C@@]3(C)CC[C@H](O[C@@H]4O[C@H](CO)[C@@H](O)[C@H](O)[C@H]4O[C@@H]4O[C@H](CO)[C@@H](O)[C@H](O)[C@H]4O)C(C)(C)[C@@H]3CC[C@]12C`: the Z-AUC was determined as 1.64.
`N=C1S/C(=C\c2ccc(-c3ccc4c(c3)C(=O)NC4=O)o2)C(=O)N1c1ccc(Br)cc1`: the Z-AUC is 0.462.
For `O=C(/C=C\n1cnc(-c2cc(C(F)(F)F)cc(C(F)(F)F)c2)n1)NNc1ccccn1` the value was -1.79; for `C=CC(=O)Nc1cccc(Oc2nc(Nc3ccc(N4CCN(C)CC4)c(F)c3)nc3[nH]ccc23)c1`, -0.658; for `O=S(=O)(Nc1ccc(-c2cccnc2)c2cccnc12)c1cccc(C(F)(F)F)c1`, 0.396.
For `CC(C)n1ncnc1-c1cn2c(n1)-c1ccc(O[C@@H](C)C(N)=O)cc1OCC2` the value was -1.69.
For `COc1ccc2[nH]c3c(c2c1)CCN[C@]31CS[C@@H]2c3c(OC(C)=O)c(C)c4c(c3[C@H](COC1=O)N1[C@@H]2[C@H]2c3c(cc(C)c(OC)c3O)C[C@@H]([C@@H]1O)N2C)OCO4` the value was -2.86; for `COc1cc([C@@H]2c3cc4c(cc3[C@@H](O[C@@H]3O[C@@H]5CO[C@@H](c6cccs6)O[C@H]5[C@H](O)[C@H]3O)[C@H]3COC(=O)[C@H]23)OCO4)cc(OC)c1O`, -2.18; for `C=C1CCC[C@]2(C)C=C3OC(=O)C(C)=C3C[C@@H]12`, -0.0438.
Turning to `COc1cc(C)[nH]c(=O)c1CN1CCc2c(Cl)cc([C@H](OC)C3COC3)c(Cl)c2C1=O`, the Z-AUC came to 0.549.
The value for `CC1=NN(c2ccc(C(=O)O)cc2)C(=O)/C1=C/c1ccc(-c2cc(C)c(C)cc2[N+](=O)[O-])o1` was -0.0936.
